The list is not random: actives were taken first. Their share in the collection is about 1.8%.
Mtb hypoxia rep = PubChem AID 1159583; M. tuberculosis hypoxia-regulated fluorescent reporter, fluorescence; fluorescence inhibition, % (no concentration beside the values); hit rate 0.1% among 300,000; in the data active = fluorescence inhibition mostly above about 23%, no sharp cut-off; inactive = mostly below about 17%
PfHsp40 rescue = rescue of yeast from PfHsp40 toxicity, primary screen, S. cerevisiae, ATP luminescence | S. cerevisiae expressing PfHsp40, growth rescue | growth rescue, % at 12.5 µM | hit rate 0.68% among 340,000; in the data active = growth rescue above about 28%, passing the limit was not always enough; inconclusive = no clear call, values can overlap the other calls;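 note: yeast W303a lacking pdr1 and pdr3 grown in galactose medium; growth measured after three days at 30 °C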
SSB-PriA inh = inhibitors of Klebsiella pneumoniae PriA binding to SSB C-terminal tail, primary screen, biochemical, AlphaScreen; PriA–SSB C-terminal tail interaction (Klebsiella pneumoniae); AlphaScreen SSBct-PriA binding, biotinylated peptide; inhibition, % at 33 µM; hit rate 0.6% among 430,000; AID 1272365, 2023; in the data active = inhibition mostly above about 37%, no sharp cut-off; inactive = mostly below about 20%;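 note: plate controls were negative control peptide for no effect and reference peptide for full effect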
VHR inh abs = VHR1 phosphatase inhibitors, primary screen, biochemical, absorbance, uHTS. AID 1654, 2009. inhibition, % at 13.3 µM. hit rate 0.52% among 290,000. recombinant VHR phosphatase, pNPP absorbance. Dual specificity protein phosphatase 3 (Homo sapiens), P51452; in the data active = inhibition above about 50%
Target sequence (P51452 whole entry, looked up): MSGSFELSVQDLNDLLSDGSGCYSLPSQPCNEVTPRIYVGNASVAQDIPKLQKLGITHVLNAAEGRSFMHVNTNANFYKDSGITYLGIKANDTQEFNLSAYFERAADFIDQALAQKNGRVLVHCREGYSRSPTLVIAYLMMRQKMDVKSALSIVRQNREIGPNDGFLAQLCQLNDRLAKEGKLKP
ugtP null kill = growth inhibition of ugtP-null S. aureus, primary screen, RN4220 ugtP deletion, OD600. 16 h. growth inhibition, % (no concentration beside the values). hit rate 0.54% among 330,000. AID 1259309, 2017; in the data active = growth inhibition above about 68%;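 note: plate controls were untreated wells for no effect and antibiotic for full effect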
Sa RN4220 lethal = growth inhibition of S. aureus RN4220, primary screen, OD600; inhibition, % (test concentration not listed); AID 1259311, 2017; 16 h; hit rate 0.33% among 330,000; in the data active = inhibition above about 85%;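 note: plate controls were untreated cells for no effect and reference antibiotic for full effect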
* hit, by the source's call; ? = inconclusive; nt = no result given.

SMILES	Mtb hypoxia rep	PfHsp40 rescue	SSB-PriA inh	VHR inh abs	ugtP null kill	Sa RN4220 lethal
COC(=O)N1CCC(CNC(=O)c2cc(C)cs2)CC1	nt	nt	2	nt	nt	nt
CC(C)Cc1ccc(S(=O)(=O)Cc2nc(-c3ccccc3)no2)cc1	nt	nt	-7	nt	nt	nt
Cc1cc2ncn(N=Cc3ccc([N+](=O)[O-])o3)c2cc1C	9	nt	-2	nt	101*	100*
COc1cc(C=Nn2c(C3CCCCC3)n[nH]c2=S)cc(OC)c1O	7	nt	-6	nt	2	1
CCN(c1ccc(NC(=O)COC(=O)c2cc3ccccc3oc2=O)cc1)C(C)C	-8	0	54*	-3	0	4
O=C(N/N=C/c1cc(Br)cc(Cl)c1O)c1ccc2c(c1)OCO2	nt	257*	nt	nt	nt	nt
Cn1cccc1-c1noc(CNC(=O)Cc2ccccc2Br)n1	nt	nt	17	nt	nt	nt
CCOc1ccc(-c2cc(=O)n(CC(=O)NCc3ccco3)cn2)cc1	nt	nt	-6	nt	nt	nt
CCCc1cc(C(=O)OC)c(N)s1	nt	nt	-8	nt	nt	nt
Cc1cccc2cc(C#N)c(NCCNC(=S)NCCCN3CCOCC3)nc12	9	0	-11	-8	11	3
CCN(CC)c1ccc(N)cc1	nt	-1	65*	nt	nt	nt
Cc1ccc(Cl)cc1-n1ncc2c(Nc3cccc(C)c3C)ncnc21	nt	nt	-13	nt	nt	nt
Fc1ccc2[nH]c3c(N4CCc5ccccc5C4)ncnc3c2c1	nt	nt	-2	20	-23	-2
CCCCOc1ccc(CN=C(N)N)cc1Cl	7	0	-14	-8	100*	5
CCOC(=O)C1=C(C)N=C2c3ccccc3C(=O)C2C1c1ccc(Cl)cc1 (configuration not stated)	2	0	-10	15	46	88*
CC(=NNC(=O)C(C)Oc1ccc([N+](=O)[O-])cc1)c1ccccn1 (configuration not stated)	1	nt	48*	nt	-14	3
CCCCS(=O)(=O)N1CCC(Oc2cnccn2)CC1	nt	nt	5	nt	nt	nt
CCN(CC)CCCNc1nc2ccccc2c2nc(-c3ccncc3)nn12	50*	0	-21	20	-7	1
Cc1ccc(SCCNC(=O)C=Cc2ccc(Cl)cc2)cc1	-7	nt	nt	nt	-5	-1
Cc1ccc(-n2ncc3c(=O)n(NC(=O)c4ccccc4Br)cnc32)cc1C	nt	nt	11	nt	nt	nt
O=C(Nc1cccc2ncccc12)c1ccc(Cl)cc1	15	0	48*	-8	-5	5
OCCN1CCN(CCCN2c3ccccc3Sc3ccc(C(F)(F)F)cc32)CC1	16	1	10	1	-6	-1
O=S(=O)(Nc1ccccc1C(F)(F)F)c1ccc(-c2ccccn2)s1	4	28*	-5	21	-4	46
CCC(C(=O)N1CCN(Cc2ccc3c(c2)OCO3)CC1)n1c(=O)[nH]c2ccccc2c1=O (configuration not stated)	-7	0	2	51*	-2	-1
O=C(Nc1nnc(-c2ccc(F)cc2)o1)c1cc(Cl)sc1Cl	6	-1	1	6	99*	100*
SMILES	Mtb hypoxia rep	PfHsp40 rescue	SSB-PriA inh	VHR inh abs	ugtP null kill	Sa RN4220 lethal
O=C(NNC(=S)NC(=O)c1ccccc1Cl)c1cccc([N+](=O)[O-])c1	15	?	2	-2	6	11
O=C1Nc2ccccc2C12OC1CCCCC1O2 (configuration not stated)	0	-1	-3	18	-1	6
CN1CCCN(c2ncnc3scc(-c4ccc(F)cc4)c23)CC1	-1	0	4	22	0	2
CCc1ccc(S(=O)(=O)NCC2CCN(C(=O)c3ccoc3)CC2)s1	nt	nt	-17	nt	nt	nt
Nc1ccc2nc(CCCCCCc3nc4ccc(N)cc4[nH]3)[nH]c2c1	0	0	33	38	-4	0
CC(=O)Nc1ccc2c(c1)OCCOCCOc1cc(NC(C)=O)ccc1OCCO2	15	1	-7	20	10	4
COc1ccccc1/C=C1\SC(=NNC(=O)c2cccc(Br)c2)NC1=O	nt	nt	-5	nt	nt	nt
Cc1ccccc1NC(=O)NCC1(O)CCc2ccccc2C1 (configuration not stated)	nt	nt	24	nt	nt	nt
CCn1c(=O)cc(SCC(=O)NCc2ccccn2)c2ccccc21	1	1	8	55*	-9	-2
O=C(O)CCCc1ccc2c(c1)CCc1ccccc1-2	nt	185*	4	nt	nt	nt
CCOc1ccc(-n2c(C)cc(C(=O)NS(=O)(=O)c3ccc(C)cc3)c2C)cc1	1	1	-12	-25	92*	2
O=C(NC(=S)NNC(=O)c1ccccc1O)c1cccs1	2	-1	45*	7	-7	26
c1ccc(COc2ccc(OCCn3cncn3)cc2)cc1	nt	0	-5	4	-7	-1
O=C(Cc1ccc(-c2ccccc2)cc1)NC1CC(=O)N(c2ccccc2)C1 (configuration not stated)	nt	nt	-1	nt	nt	nt
CCCCCNC(=O)c1cn(CC)c2cc(N3CCN(C)CC3)c(F)cc2c1=O	23	-2	-6	20	8	-2
O=S(=O)(NCCNc1cc(-n2cccc2)ncn1)c1cccc(C(F)(F)F)c1	nt	nt	-5	nt	nt	nt
CCC(NC(=O)Nc1nnc(C(F)(F)F)s1)(C(F)(F)F)C(F)(F)F	nt	0	0	-1	88*	75
COc1ccc(Cn2ccnc2SCC(=O)Nc2cccc(NC(C)=O)c2)cc1	3	-1	5	22	-1	0
O=C(ON=C(c1ccccc1)c1ccncc1)c1ccccc1Cl	-1	nt	2	nt	6	2
N#Cc1ccc(COCC2CCN(Cc3c(F)cccc3Cl)CC2)cc1	nt	nt	-17	nt	nt	nt
O=C(NCCCNc1ccc(C(F)(F)F)cc1[N+](=O)[O-])c1ccc(Cl)cc1	4	471*	-2	10	-20	5
COc1ccc(C(CCN2CCCC(C)C2)c2c(OC)cc(OC)c3c(-c4ccccc4)cc(=O)oc23)cc1 (configuration not stated)	22	-1	19	10	-44	-4
Cc1cc(NC(=O)CSc2nnc(CNC(=O)c3c(F)cccc3F)o2)no1	-12	-1	10	53*	4	4
Cc1ccc(NC(=S)c2nc3ccccc3[nH]2)c(C)c1	7	331*	23	4	11	-6
CC(O)(CNC(=O)c1ccccc1C(F)(F)F)c1cc2ccccc2o1 (configuration not stated)	nt	nt	2	nt	nt	nt
SMILES	Mtb hypoxia rep	PfHsp40 rescue	SSB-PriA inh	VHR inh abs	ugtP null kill	Sa RN4220 lethal
Cc1ccc(CSc2ncnc3onc(C)c23)cc1	19	70*	-10	4	22	6
O=C(NNc1c2ccccc2nc2ccccc12)c1cccc(O)c1	25	1	39	33	-5	0
Cc1ccsc1C(=O)NN=C1CCCCCC1	8	-1	18	53*	8	3
COc1ccc(Cl)cc1NC(=O)CC1CCCCN1S(=O)(=O)c1ccc(F)cc1 (configuration not stated)	nt	nt	13	nt	nt	nt
CSc1ccc(C(O)CNC(=O)Nc2ccccc2Cl)cc1 (configuration not stated)	nt	nt	-15	nt	nt	nt
O=C(CCc1ccccc1)NNC(=S)NC(=O)c1ccccc1	4	314*	9	30	9	40
Cc1ccc2nc(N3C(=O)C(O)=C(C(=O)c4ccco4)C3c3cccs3)sc2c1 (configuration not stated)	1	0	0	8	11	-1
CC1=C(C(=O)N2CCOCC2)C(c2ccc(Br)cc2)NC(=S)N1c1ccccc1 (configuration not stated)	14	-1	-15	11	10	0
